Records with an inconclusive call do not appear. Where a call stands in place of a potency, no number is given. The source made the active and inactive calls. The call rests on the fitted dose curve; in most records, active means well fitted inhibition curve with a large enough effect; inconclusive means small, poorly fitted or top-dose-only effect; inactive means flat fitted curve, though single readings scatter. Peptide text beside a SMILES is read from it.
Each compound was assayed on P94_40 (assay: qHTS profiling for inhibitors of Plasmodium falciparum proliferation (AID 504749; further: nearly all actives have a fitted effect of over 60% in size)). Settings: P. falciparum in erythrocytes, SYBR Green DNA, 72 h; series mostly up to 12.8 µM.
Method in brief: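 Three-day growth assay of blood-stage parasites in erythrocytes (0.3% parasitemia, 2.5% hematocrit) at 37 C, 5% CO2, quantified by SYBR Green DNA staining after overnight detergent lysis.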
Potency means the concentration at half of the fitted maximal effect.

SMILES	Potency
CCC(C)C(=O)OC1CCC=C2C=CC(C)C(CCC3CC(O)CC(=O)O3)[C@@H]21 (stereo not given in full)	inactive
C[C@]1(c2ccccc2)OC(C(=O)O)=CC1=O	inactive
OCC1OC([S-])[C@H](O)C(O)C1O.[Au+] (stereo not given in full)	inactive
COC(=O)N/N=C/C1=C[N+](=O)c2ccccc2[N+]1=O	inactive
CN1CC(=O)N=C1N	inactive
CNC1CC(N)[C@H](O)[C@@H](O[C@@H]2OC(CO)C3OC4(OC(C(N)CO)C(O)C(O)C4O)O[C@@H]3[C@H]2O)C1O (stereo not given in full)	inactive
COC1C=CO[C@@]2(C)Oc3c(C)c(O)c4c(O)c(c(C=NN5CCN(C)CC5)c(O)c4c3C2=O)NC(=O)/C(C)=C\C=CC(C)C(O)[C@@H](C)C(O)C(C)[C@H](OC(C)=O)C1C (stereo not given in full)	0.282 µM (active)
CC(=O)N[C@@H]1C(O)OC(CO)C(O)C1O (stereo not given in full)	inactive
CCC(CCC(C)C1CCC2C3CC=C4CC(O)CC[C@@]4(C)C3CC[C@@]12C)C(C)C (stereo not given in full)	inactive
O=C1OC(CO)C(O)C(O)C1O (stereo not given)	inactive
COc1ccc(CC(N)C(=O)NC2C(CO)OC(n3cnc4c(N(C)C)ncnc43)C2O)cc1 (stereo not given)	0.891 µM (active)
CCCC(=O)O[C@]1(C(=O)CO)CCC2[C@@H]3CCC4=CC(=O)CC[C@]4(C)C3C(O)C[C@]21C (stereo not given in full)	inactive
COC(=O)C(Cc1ccccc1)NC(=O)C(N)CC(=O)O (stereo not drawn) (H-Asp-Phe-OMe; configuration not given here)	inactive
CC[C@@]12CCCN3CCc4c(n(c5ccccc45)[C@](O)(C(=O)OC)C1)C32 (stereo not given in full)	inactive
CC1(C)SC2C(N3C(=O)C(c4ccccc4)NC3(C)C)C(=O)N2C1C(=O)O (stereo not given)	inactive
